Laboratory results as given in PMC7826789 (International Journal of Molecular Sciences, 2021).

Key:
Details in all cases: Compound Concentration (nM):1000
[1] = test system: PAK1
[2] = test system: PAK2
[3] = test system: PAK3
[4] = test system: PAK4
[5] = test system: PAK6
[6] = test system: PAK7
[7] = test system: T1, PCTK1
T1 construct: gene CDK16

[8] = test system: T2, PCTK2
T2 construct: gene CDK17

[9] = test system: T3, PCTK3
T3 construct: gene CDK18

[10] = test system: PDGFRA
[11] = test system: PDGFRB
[12] = test system: PDPK1
[13] = test system: T4, PFCDPK1(P.falciparum)
T4 construct: gene CDPK1

[14] = test system: T5, PFPK5(P.falciparum)
T5 construct: gene MAL13P1.279

[15] = test system: T6, PFTAIRE2
T6 construct: gene CDK15

[16] = test system: T7, PFTK1
T7 construct: gene CDK14

[17] = test system: PHKG1
[18] = test system: PHKG2
[19] = test system: PIK3C2B
[20] = test system: PIK3C2G
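Note: KINOMEscan scanMAX binding as percent activity remaining versus control; lower means stronger binding.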

Compound	Percent Control [1] [%]	Percent Control [2] [%]	Percent Control [3] [%]	Percent Control [4] [%]	Percent Control [5] [%]	Percent Control [6] [%]	Percent Control [7] [%]	Percent Control [8] [%]	Percent Control [9] [%]	Percent Control [10] [%]	Percent Control [11] [%]	Percent Control [12] [%]	Percent Control [13] [%]	Percent Control [14] [%]	Percent Control [15] [%]	Percent Control [16] [%]	Percent Control [17] [%]	Percent Control [18] [%]	Percent Control [19] [%]	Percent Control [20] [%]
COc1cccc(-n2ncc3c(N/N=C/c4ccncc4)ncnc32)c1 [GW784752X]	100	100	100	100	96	100	25	70	100	36	60	92	33	100	74	95	37	93	100	98
COc1ccc(COc2ccc(Cc3cnc(N)nc3N)cc2OC)cc1 [GW632580X]	100	100	62	100	92	100	84	100	73	91	92	100	70	71	80	74	100	96	86	100
COc1ccccc1-c1cc(/C=C2\C(=O)Nc3ncc(Br)cc32)cc(Br)c1O [GW442130X]	100	100	67	100	100	98	79	100	100	71	72	89	100	100	100	100	100	100	59	87
CC1=C(C(=O)Nc2ccc3[nH]ncc3c2)C(c2ccc(Cl)c(Cl)c2)CC(=O)N1 (centres unmarked) [GSK299115A]	94	84	96	82	79	91	85	100	93	100	99	100	87	71	66	49	100	84	84	77
Nc1ncnc2occ(-c3ccc(NC(=O)Nc4cc(C(F)(F)F)ccc4F)cc3)c12 [GW770249X]	100	100	31	100	100	100	82	29	31	1.4	0	57	83	100	46	18	100	100	100	88
CCc1ccc(Oc2nccc(-c3c(-c4ccc(F)cc4)ncn3C3CCNCC3)n2)cc1 [SB-242719]	100	100	71	100	82	98	87	100	94	100	81	86	66	87	93	86	90	72	100	93
COc1cc(C)c(N(C)C(=O)CN(C)C)cc1Nc1nc(Nc2cccc(F)c2C(N)=O)c2cc[nH]c2n1 [GSK2219385]	100	74	100	100	96	82	79	100	100	100	100	97	100	76	79	100	100	83	100	92
Cl.O=C(Nc1ccc(Oc2ccc3[nH]c(NC(=O)c4ccco4)nc3c2)cc1)Nc1cc(C(F)(F)F)ccc1F [GW683134A]	100	100	5.6	100	92	100	100	100	100	11	0.3	67	84	100	87	100	100	95	100	83
COc1ccc2cc(-c3c(-c4ccncc4)nc(-c4ccc(S(C)(=O)=O)cc4C)n3C)ccc2c1 [SB-633825]	87	85	12	81	97	87	74	100	100	91	70	100	61	77	45	80	100	84	76	81
CCS(=O)(=O)c1ccc(OC)c(Nc2ncc(-c3cccc(OC)c3)o2)c1 [GW580509X]	100	100	100	100	96	100	100	100	100	69	9.7	100	7.8	100	100	100	100	100	100	97
